Reference: PubChem BioAssay (Tox21)
Records with an inconclusive call do not appear. Calls of active or inactive are those of the source. Unless noted, the call rests on the fitted dose curve; in most records, active means well fitted curve in the direction sought with a large enough effect in the repeat runs; inconclusive means weak or mixed curves; inactive means no such curve, though single readings can be large; an effect the other way counts as inactive or inconclusive.

Experiments:
[1] = qHTS assay to identify small molecule antagonists of the sonic hedgehog signaling (Shh) pathway (AID 1259369; calls by dose curve; further: nearly all actives have a fitted effect of over 45% in size; further: potency means the concentration at half of the fitted maximal effect)
Procedure, shortened: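 3T3Gli1-Luc, conditioned-medium-stimulated, 24hr cpd, 37C/5% CO2; Gli1-driven firefly Luc luminescence after 30min RT with luciferase reagent. Cells plated 4hr before cpd.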

[2] = biological target: Estrogen receptor beta (Homo sapiens) (UniProt Q92731); assay: qHTS assay to identify small molecule agonists of the estrogen receptor beta (ER-beta) signaling pathway (AID 1259377; active means well fitted activation curve with a large enough effect in the signal ratio in the repeat runs, not every such curve was filed as active; the % refers to the signal ratio)
Estrogen receptor beta (Homo sapiens), sequence (Q92731 whole entry, looked up): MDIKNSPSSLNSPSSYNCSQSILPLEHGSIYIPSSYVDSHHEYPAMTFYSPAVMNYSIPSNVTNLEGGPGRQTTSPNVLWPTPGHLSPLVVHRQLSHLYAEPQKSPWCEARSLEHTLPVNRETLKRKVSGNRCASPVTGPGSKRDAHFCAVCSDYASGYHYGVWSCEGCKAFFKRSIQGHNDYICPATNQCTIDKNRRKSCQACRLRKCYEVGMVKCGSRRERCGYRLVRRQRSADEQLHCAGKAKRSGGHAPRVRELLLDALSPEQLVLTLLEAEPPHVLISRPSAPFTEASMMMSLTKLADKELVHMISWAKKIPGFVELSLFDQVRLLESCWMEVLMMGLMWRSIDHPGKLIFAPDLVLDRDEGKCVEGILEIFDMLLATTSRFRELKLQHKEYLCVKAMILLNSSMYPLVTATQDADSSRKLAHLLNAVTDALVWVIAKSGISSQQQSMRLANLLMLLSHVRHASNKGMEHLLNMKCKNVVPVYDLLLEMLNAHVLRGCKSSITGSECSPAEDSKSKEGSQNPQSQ
Procedure, shortened: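 Reporter cells (HEK293T, ER-beta-UAS-bla) receive compounds or DMSO after a 6 hr pre-incubation. They then incubate 16 hr at 37C/5% CO2, and fluorescence from LiveBLAzer B/G substrate is measured after 2 hours at room temperature.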

[3] = biological target: Estrogen receptor beta (Homo sapiens) (UniProt Q92731); assay: qHTS assay to identify small molecule antagonists of the estrogen receptor beta (ER-beta) signaling pathway (AID 1259378; active means well fitted inhibition curve with a large enough effect in the signal ratio in the repeat runs, not every such curve was filed as active; the % refers to the signal ratio)
Procedure, shortened: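 Antagonist mode: compounds added to beta-lactamase reporter HEK293T ER-beta-UAS cells stimulated with E2 (1nM final), 16 hr at 37C. LiveBLAzer B/G FRET substrate, 2 hours room temperature, fluorescence read-out.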

[4] = qHTS assay to identify small molecule agonists of the androgen receptor (AR) signaling pathway in the presence of an antagonist - cell viability counter screen (AID 1259379);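 further: MDA-kb2 human breast cancer cells carrying an MMTV luciferase reporter; series mostly up to about 92 µM; nearly all actives have a fitted effect of over 25% in size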
Procedure, shortened: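 Cells: MDA-kb2 (MMTV-luc, AR and GR elements), 3,000/well, 5 hr settle. Added: nilutamide 3.0uM final, then compounds (15 conc.). Incubation: 16 hr, 37C, no CO2. Read-out: CellTiter-Fluor, 1 hr, fluorescence.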

[5] = qHTS assay to identify small molecule agonists of the estrogen receptor beta (ER-beta) signaling pathway - cell viability counter screen (AID 1259380); further: nearly all actives have a fitted effect of over 30% in size
Procedure, shortened: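 HEK293T ER-beta-UAS-bla; 2% CS-FBS; 6 hr pre-plate, 16 hr cpd at 37C/5% CO2; LiveBLAzer read first, then CellTiter-Glo 30 min RT, luminescence.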

[6] = biological target: Androgen receptor (Homo sapiens) (UniProt P10275); assay: qHTS assay to identify small molecule agonists of the androgen receptor (AR) signaling pathway in the presence of an antagonist (AID 1259381; calls by dose curve; further: nearly all actives have a fitted effect of over 15% in size)
Androgen receptor (Homo sapiens), sequence (P10275 whole entry, looked up): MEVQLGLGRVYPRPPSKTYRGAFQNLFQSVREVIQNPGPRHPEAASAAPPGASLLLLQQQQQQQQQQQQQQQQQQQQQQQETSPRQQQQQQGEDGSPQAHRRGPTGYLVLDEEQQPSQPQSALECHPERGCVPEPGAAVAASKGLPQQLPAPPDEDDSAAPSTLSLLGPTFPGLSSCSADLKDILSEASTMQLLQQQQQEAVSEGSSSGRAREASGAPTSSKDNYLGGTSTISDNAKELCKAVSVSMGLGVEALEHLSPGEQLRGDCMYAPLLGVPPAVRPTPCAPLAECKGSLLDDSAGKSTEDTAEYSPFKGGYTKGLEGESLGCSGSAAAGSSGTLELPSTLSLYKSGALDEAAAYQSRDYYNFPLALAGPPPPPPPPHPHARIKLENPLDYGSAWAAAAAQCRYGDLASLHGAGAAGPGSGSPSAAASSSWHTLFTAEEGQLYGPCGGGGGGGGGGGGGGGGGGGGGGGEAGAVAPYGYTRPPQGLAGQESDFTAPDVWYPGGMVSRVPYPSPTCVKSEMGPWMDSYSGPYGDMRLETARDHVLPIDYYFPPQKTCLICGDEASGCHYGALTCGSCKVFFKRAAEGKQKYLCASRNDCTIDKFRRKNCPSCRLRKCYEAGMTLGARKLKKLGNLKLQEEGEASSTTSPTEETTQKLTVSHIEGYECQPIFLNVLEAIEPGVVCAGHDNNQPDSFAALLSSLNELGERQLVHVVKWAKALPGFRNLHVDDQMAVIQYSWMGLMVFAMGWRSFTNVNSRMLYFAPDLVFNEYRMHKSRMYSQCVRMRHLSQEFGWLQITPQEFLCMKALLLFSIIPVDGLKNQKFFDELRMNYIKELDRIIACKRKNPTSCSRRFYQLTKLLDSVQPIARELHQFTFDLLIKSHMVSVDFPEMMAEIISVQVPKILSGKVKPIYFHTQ
Procedure, shortened: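 MDA-kb2 cells, 3,000/well, rested 5hr at 37C/0% CO2 → nilutamide 3.0uM final or buffer → compounds, 15 conc. → 16hr at 37C → ONE-Glo, 30min RT → luminescence.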

[7] = qHTS assay to identify small molecule antagonists of the estrogen receptor beta (ER-beta) signaling pathway - cell viability counter screen (AID 1259382);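 further: HEK293T cells carrying ER-beta-UAS-bla reporter stimulated with estradiol; series mostly up to about 92 µM; nearly all actives have a fitted effect of over 55% in size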
Procedure, shortened: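 Cells: ER-beta-UAS-bla HEK293T, 2,000/well, 2% CS-FBS, 6 hr settle. Cpd + E2 (1nM final), 16 hr, 37C/5% CO2. Bla FRET substrate 2 hr RT, then CellTiter-Glo 30 min RT, luminescence.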

[8] = qHTS assay to identify small molecule agonists or antagonists of the thyroid stimulating hormone receptor (TSHR) signaling pathway - wild type cell line counter screen (AID 1259384; calls by dose curve)
Procedure, shortened: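 Counter screen in untransfected Hek293: compounds (15-point titration, triplicate) plus phosphodiesterase inhibitor Ro20-1724 added after 18 h plating; 30 min RT. Intracellular cAMP via competitive d2/cryptate immunoassay, 1 h incubation.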

[9] = biological target: Thyrotropin receptor (Homo sapiens) (UniProt P16473); assay: qHTS assay to identify small molecule antagonists of the thyroid stimulating hormone receptor (TSHR) signaling pathway (AID 1259385; calls by dose curve; further: nearly all actives have a fitted effect of over 20% in size)
Thyrotropin receptor (Homo sapiens), sequence (P16473 whole entry, looked up): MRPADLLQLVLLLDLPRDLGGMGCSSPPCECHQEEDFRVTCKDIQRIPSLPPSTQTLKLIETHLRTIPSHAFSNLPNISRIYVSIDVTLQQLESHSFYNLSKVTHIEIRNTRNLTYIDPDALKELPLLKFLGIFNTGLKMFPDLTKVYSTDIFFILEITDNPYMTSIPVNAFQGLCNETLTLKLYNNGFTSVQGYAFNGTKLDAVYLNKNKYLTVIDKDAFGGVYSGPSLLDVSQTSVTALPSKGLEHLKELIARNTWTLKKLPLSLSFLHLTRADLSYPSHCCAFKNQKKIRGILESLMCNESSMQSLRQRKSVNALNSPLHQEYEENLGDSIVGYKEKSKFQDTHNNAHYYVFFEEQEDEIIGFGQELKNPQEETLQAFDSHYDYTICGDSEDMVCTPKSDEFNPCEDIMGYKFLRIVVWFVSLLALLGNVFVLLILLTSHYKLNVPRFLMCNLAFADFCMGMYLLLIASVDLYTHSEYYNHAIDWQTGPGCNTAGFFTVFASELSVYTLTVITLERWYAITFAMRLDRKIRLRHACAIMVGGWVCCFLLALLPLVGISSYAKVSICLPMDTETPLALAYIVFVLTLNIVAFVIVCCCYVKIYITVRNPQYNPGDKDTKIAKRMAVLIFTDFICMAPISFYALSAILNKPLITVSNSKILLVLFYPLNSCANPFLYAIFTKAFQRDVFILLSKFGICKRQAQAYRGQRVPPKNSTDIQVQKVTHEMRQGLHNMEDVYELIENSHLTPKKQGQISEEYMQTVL
Procedure, shortened: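 Antagonist mode: compound-treated TSHR-expressing HEK293 cells were stimulated with 1.5 ng/mL TSH (final) in presence of Ro20-1724 for 30 min at RT. HTRF cAMP detection after 1 h; each compound tested at 15 concentrations, triplicate.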

[10] = qHTS assay to identify small molecule agonists of the estrogen receptor alpha (ER-alpha) signaling pathway in the presence of an antagonist - cell viability counter screen (AID 1259386);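 further: series mostly up to about 92 µM; cells exposed to compounds for 22 h at 37 °C before the viability read; nearly all actives have a fitted effect of over 30% in size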
Procedure, shortened: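 VM7Luc4E2, stripped-serum pre-culture 5 d; 24hr plating; +ICI-182,780 10.0nM final; cpds 15 conc, 22hr, 37C/5% CO2; CellTiter-Fluor added at 21hr, fluorescence 1hr later.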

[11] = biological target: Progesterone receptor (Homo sapiens) (UniProt P06401); assay: qHTS assay to identify small molecule agonists of the progesterone receptor (PR) signaling pathway (AID 1346784; calls by dose curve; further: nearly all actives have a fitted effect of over 30% in size)
Progesterone receptor (Homo sapiens), sequence (P06401 whole entry, looked up): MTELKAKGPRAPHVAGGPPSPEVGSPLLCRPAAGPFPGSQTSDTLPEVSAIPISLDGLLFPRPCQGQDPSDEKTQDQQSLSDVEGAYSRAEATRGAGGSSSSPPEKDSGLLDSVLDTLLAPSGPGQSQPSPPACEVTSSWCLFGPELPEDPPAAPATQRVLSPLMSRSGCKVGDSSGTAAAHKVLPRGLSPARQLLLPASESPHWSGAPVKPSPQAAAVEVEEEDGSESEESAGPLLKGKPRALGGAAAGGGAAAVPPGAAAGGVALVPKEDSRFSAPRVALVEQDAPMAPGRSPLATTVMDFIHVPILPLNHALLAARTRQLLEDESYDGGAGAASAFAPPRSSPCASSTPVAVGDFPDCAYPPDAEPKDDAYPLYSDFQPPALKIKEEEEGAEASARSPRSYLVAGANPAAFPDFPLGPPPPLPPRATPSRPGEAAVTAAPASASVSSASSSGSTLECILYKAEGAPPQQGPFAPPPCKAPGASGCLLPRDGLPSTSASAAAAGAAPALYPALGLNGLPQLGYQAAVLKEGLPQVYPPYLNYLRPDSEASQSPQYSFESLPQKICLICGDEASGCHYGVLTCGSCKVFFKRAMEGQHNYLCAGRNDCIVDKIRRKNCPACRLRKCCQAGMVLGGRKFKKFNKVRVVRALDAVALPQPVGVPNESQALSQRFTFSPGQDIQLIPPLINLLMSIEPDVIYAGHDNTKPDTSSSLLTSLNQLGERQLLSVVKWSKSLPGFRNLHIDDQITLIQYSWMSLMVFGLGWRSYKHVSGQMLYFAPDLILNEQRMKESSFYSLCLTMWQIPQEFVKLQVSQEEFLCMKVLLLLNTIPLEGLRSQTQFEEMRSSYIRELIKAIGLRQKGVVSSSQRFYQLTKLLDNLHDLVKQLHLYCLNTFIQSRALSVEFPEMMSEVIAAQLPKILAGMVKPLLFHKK
Procedure, shortened: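 Reporter assay, GripTite PR-UAS-bla HEK 293T cells: 16 hr exposure to DMSO-dissolved compounds at 37C, 5% CO2, in steroid-depleted (2% charcoal-stripped FBS) medium; beta-lactamase measured by FRET fluorescence.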

[12] = biological target: Progesterone receptor (Homo sapiens) (UniProt P06401); assay: qHTS assay to identify small molecule antagonists of the progesterone receptor (PR) signaling pathway (AID 1346795; active means well fitted inhibition curve with a large enough effect in the signal ratio in the repeat runs, not every such curve was filed as active; the % refers to the signal ratio; further: potency means the concentration at half of the fitted maximal effect)
Procedure, shortened: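 Stimulus R5020 at 1 nM final; cells HEK293T PR-UAS-bla; medium with 2% charcoal-stripped FBS; compound exposure 16 hr at 37C, 5% CO2; detection by FRET beta-lactamase substrate, 2 hr, room temperature.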

[13] = qHTS assay to identify small molecule antagonists of the progesterone receptor (PR) signaling pathway - cell viability counter screen (AID 1346798); further: series mostly up to about 92 µM; nearly all actives have a fitted effect of over 50% in size
Procedure, shortened: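 In the same plates used for the beta-lactamase readout, cell viability of compound- and R5020-treated PR-UAS-bla HEK293T cells (16 hr, 37C) was assessed by CellTiter-Glo luminescence.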

[14] = qHTS assay to identify small molecule agonists of the progesterone receptor (PR) signaling pathway - cell viability counter screen (AID 1346799; calls by dose curve; further: nearly all actives have a fitted effect of over 45% in size)
Procedure, shortened: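 Multiplexed viability read: CellTiter-Glo luminescence, 30 min RT, following LiveBLAzer FRET measurement on PR-UAS-bla HEK293T cells exposed to compounds 16 hr.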

[15] = qHTS assay to identify small molecule antagonists of the TGF-beta/Smad signaling pathway - cell viability counter screen (AID 1346824); further: nearly all actives have a fitted effect of over 50% in size
Procedure, shortened: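 Cytotoxicity counter-screen run in the same wells as the beta-lactamase Smad reporter read: CellTiter-Glo luminescence after 30 min at room temperature. HEK 293T SBE-bla cells had 5 hr compound exposure at 37 C with TGF-beta1 (0.25 ng/mL stock).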

[16] = qHTS assay to identify small molecule agonists of the TGF-beta/Smad signaling pathway - cell viability counter screen (AID 1346829); further: top concentration of the series differs between compounds; nearly all actives have a fitted effect of over 45% in size
Procedure, shortened: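 Same-well cytotoxicity: CellTiter-Glo added after the 2 hr room-temperature beta-lactamase substrate step, luminescence measured 30 min later; cells had 5 hr of compound at 37 C.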

[17] = qHTS assay to identify small molecule agonists of the TGF-beta/Smad signaling pathway (AID 1346859; active means well fitted activation curve with a large enough effect in the signal ratio in the repeat runs, not every such curve was filed as active; the % refers to the signal ratio; further: series mostly up to about 77 µM)
Procedure, shortened: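 Screening used HEK 293T SBE-bla cells at 4,000/well. Test agents: 5 hr, 37 C. Detection: FRET substrate, 2 hr RT, then excitation 405 nm with emissions at 460 and 530 nm.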

[18] = biological target: Thyrotropin-releasing hormone receptor (Homo sapiens) (UniProt P34981); assay: qHTS assay to identify small molecule antagonists of the thyrotropin-releasing hormone receptor (TRHR) signaling pathway (AID 1346877; active means well fitted inhibition curve with a large enough effect in the repeat runs, not every such curve was filed as active; further: series mostly up to about 51 µM)
Thyrotropin-releasing hormone receptor (Homo sapiens), sequence (P34981 whole entry, looked up): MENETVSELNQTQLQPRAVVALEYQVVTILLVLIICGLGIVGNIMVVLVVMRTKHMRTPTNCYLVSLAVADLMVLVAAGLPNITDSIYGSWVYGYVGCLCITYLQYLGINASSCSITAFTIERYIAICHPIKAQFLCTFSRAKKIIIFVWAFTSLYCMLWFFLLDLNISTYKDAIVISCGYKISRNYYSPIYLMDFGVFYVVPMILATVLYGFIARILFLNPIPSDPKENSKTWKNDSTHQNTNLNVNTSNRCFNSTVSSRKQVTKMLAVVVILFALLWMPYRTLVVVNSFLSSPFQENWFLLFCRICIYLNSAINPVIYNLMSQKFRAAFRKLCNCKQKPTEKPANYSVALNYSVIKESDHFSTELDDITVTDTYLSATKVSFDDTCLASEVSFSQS
Procedure, shortened: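 Intracellular calcium fluorescence, read kinetically every second over 3 min, reports TRH-evoked signalling in HEK293 cells carrying TRHR. Test compounds were added 5 min ahead of a 1 nM TRH challenge.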

[19] = biological target: Thyrotropin-releasing hormone receptor (Homo sapiens) (UniProt P34981); assay: qHTS assay to identify small molecule agonists of the thyrotropin-releasing hormone receptor (TRHR) signaling pathway (AID 1346891; calls by dose curve; further: series mostly up to about 58 µM)
Procedure, shortened: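 Readout was intracellular calcium fluorescence in TRHR-Hek293 cells. Cells were incubated 18 h, dye-loaded 2 h at 37 °C, and treated with compound in agonist mode.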

[20] = biological target: Estrogen receptor (Homo sapiens) (UniProt P03372); assay: qHTS assay to identify small molecule agonists of the estrogen receptor alpha (ER-alpha) signaling pathway in the presence of an antagonist (AID 1259383; calls by dose curve; further: top concentration of the series differs between compounds; nearly all actives have a fitted effect of over 15% in size)
Estrogen receptor (Homo sapiens), sequence (P03372 whole entry, looked up): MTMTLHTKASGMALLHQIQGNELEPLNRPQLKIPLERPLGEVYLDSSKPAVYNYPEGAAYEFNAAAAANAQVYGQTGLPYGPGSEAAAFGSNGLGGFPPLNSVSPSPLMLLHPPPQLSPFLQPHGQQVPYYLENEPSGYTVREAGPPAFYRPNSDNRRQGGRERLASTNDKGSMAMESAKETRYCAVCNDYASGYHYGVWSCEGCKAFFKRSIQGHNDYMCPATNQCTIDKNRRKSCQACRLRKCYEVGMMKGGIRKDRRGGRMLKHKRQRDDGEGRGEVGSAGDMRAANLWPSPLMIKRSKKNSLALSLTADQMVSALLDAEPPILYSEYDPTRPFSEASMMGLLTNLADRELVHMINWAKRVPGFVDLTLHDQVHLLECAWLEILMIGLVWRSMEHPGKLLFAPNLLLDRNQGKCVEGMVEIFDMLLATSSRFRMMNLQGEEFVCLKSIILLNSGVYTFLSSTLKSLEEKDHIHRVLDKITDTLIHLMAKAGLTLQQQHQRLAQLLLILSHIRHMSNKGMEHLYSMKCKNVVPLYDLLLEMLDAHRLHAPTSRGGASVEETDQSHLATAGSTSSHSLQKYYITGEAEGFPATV
Procedure, shortened: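 VM7Luc4E2, endog. ER-alpha + 4×ERE-luc; charcoal-stripped FBS, phenol red-free, 5 d; 24hr plating; +10.0nM ICI-182,780 (final); cpds 15 conc, 22hr, 37C/5% CO2; ONE-Glo luminescence.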
On the % scale 0 is the no-effect control and ±100 the full control effect.

CCOC(=O)C(O)c1ccccc1 (configuration not stated)
inactive: Potency [1] | Potency [2] | Potency [3] | Potency [4] | Potency [5] | Potency [6] | Potency [7] | Potency [8] | Potency [9] | Potency [10] | Potency [11] | Potency [12] | Potency [13] | Potency [14] | Potency [15] | outcome [16] | Potency [17] | outcome [18] | Potency [19]

CCN(CC)CCNC(=O)c1cc(Br)c(N)cc1OC
inactive: Potency [1] | Potency [2] | Potency [3] | Potency [4] | Potency [5] | Potency [7] | Potency [20] | Potency [8] | Potency [9] | Potency [10] | Potency [11] | Potency [12] | Potency [13] | Potency [14] | Potency [15] | outcome [16] | Potency [17] | Potency [19]

CCOc1ccc(O)cc1
inactive: Potency [2] | Potency [3] | Potency [4] | Potency [5] | Potency [7] | Potency [20] | Potency [8] | Potency [9] | Potency [10] | Potency [11] | Potency [12] | Potency [13] | Potency [14] | Potency [15] | outcome [16] | Potency [17] | outcome [18] | Potency [19]
active: Potency [1] 15.4 µM

O=C(O)c1ccc(S(=O)(=O)O)cc1C(=O)O
inactive: Potency [1] | Potency [2] | Potency [3] | Potency [4] | Potency [5] | Potency [7] | Potency [20] | Potency [8] | Potency [9] | Potency [10] | Potency [12] | Potency [13] | Potency [14] | Potency [15] | outcome [16] | Potency [17] | outcome [18] | Potency [19]

CCO[Si](CCCCl)(OCC)OCC
inactive: Potency [1] | Potency [2] | Potency [3] | Potency [4] | Potency [5] | Potency [7] | Potency [20] | Potency [8] | Potency [9] | Potency [10] | Potency [15] | outcome [16] | Potency [17] | outcome [18] | Potency [19]

O=S(=O)(Oc1ccc(Cl)cc1)c1ccccc1
active: Potency [12] 24.3 µM
inactive: Potency [1] | Potency [2] | Potency [3] | Potency [4] | Potency [5] | Potency [7] | Potency [20] | Potency [8] | Potency [9] | Potency [10] | Potency [11] | Potency [13] | Potency [14] | outcome [16] | Potency [17] | outcome [18] | Potency [19]

CCOC(=O)C(=O)CCc1ccccc1
inactive: Potency [1] | Potency [2] | Potency [3] | Potency [4] | Potency [5] | Potency [6] | Potency [7] | Potency [20] | Potency [10] | Potency [11] | Potency [12] | Potency [13] | Potency [14] | Potency [15] | outcome [16] | Potency [17] | outcome [18] | Potency [19]

O=C(O)CNCC(=O)O
inactive: activity change, negative = inhibition [1] 8.21% [at 8.39 µM] | activation [2] 0.711% [at 8.39 µM] | activity, negative = inhibition [3] 5.13% [at 8.39 µM] | activity change, negative = cytotoxicity [4] -0.627% [at 8.39 µM] | activity change, negative = cytotoxicity [5] 12.4% [at 8.39 µM] | activation [6] 3.52% [at 8.39 µM] | activity change, negative = cytotoxicity [7] -2.7% [at 8.39 µM] | cAMP activity change [8] 0.505% [at 8.39 µM, hits give high values] | activity change, negative = inhibition [9] -1.17% [at 8.39 µM] | activity change, negative = cytotoxicity [10] -4.75% [at 8.39 µM] | activation [11] 1.22% [at 8.39 µM] | activity change, negative = inhibition [12] 1.55% [at 8.39 µM] | activity change, negative = cytotoxicity [13] -2.59% [at 8.39 µM] | activity change, negative = cytotoxicity [14] 20.3% [at 8.39 µM] | viability change, negative = cytotoxic [15] 10.5% [at 6.97 µM] | activity change, negative = cytotoxicity [16] -7.04% [at 6.97 µM] | activation [17] 6.59% [at 6.97 µM] | activity, negative = inhibition [18] -17.8% [at 4.65 µM] | activation [19] 0.139% [at 5.23 µM]

NCCCN1CCOCC1
inactive: Potency [1] | Potency [2] | Potency [3] | Potency [4] | Potency [5] | Potency [6] | Potency [7] | Potency [20] | Potency [8] | Potency [9] | Potency [10] | Potency [11] | Potency [12] | Potency [13] | Potency [14] | Potency [15] | Potency [17] | outcome [18] | Potency [19]

OC[C@H]1O[C@@H](OCCc2ccc(O)cc2)[C@H](O)[C@@H](O)[C@@H]1O
inactive: Potency [1] | Potency [2] | Potency [3] | Potency [4] | Potency [5] | Potency [7] | Potency [20] | Potency [10] | Potency [11] | Potency [12] | Potency [13] | Potency [14] | Potency [15] | outcome [16] | Potency [17] | outcome [18] | Potency [19]

CN1Cc2cc(C(=O)N3CCC(C4CCNCC4)CC3)ccc2NC(CC(=O)O)C1=O (configuration not stated)
inactive: Potency [1] | Potency [2] | Potency [3] | Potency [4] | Potency [5] | Potency [7] | Potency [20] | Potency [8] | Potency [9] | Potency [10] | Potency [11] | Potency [12] | Potency [13] | Potency [14] | Potency [15] | outcome [16] | Potency [17] | outcome [18] | Potency [19]

C=C1[C@H]2CC[C@@H]3[C@H]2C(C)(C)CCC[C@]13C
inactive: Potency [1] | Potency [2] | Potency [3] | Potency [4] | Potency [5] | Potency [7] | Potency [20] | Potency [10] | Potency [11] | Potency [12] | Potency [15] | outcome [16] | Potency [17] | outcome [18] | Potency [19]

COc1cc(Cl)ccc1Oc1ccc(Cl)cc1Cl
inactive: Potency [1] | Potency [2] | Potency [3] | Potency [4] | Potency [5] | Potency [7] | Potency [20] | Potency [8] | Potency [10] | Potency [11] | Potency [13] | Potency [14] | Potency [15] | outcome [16] | Potency [17] | outcome [18] | Potency [19]
active: Potency [12] 8.39 µM
